Assay outcomes from PubChem.
MCF10A rereplic: A quantitative high throughput screen for small molecules that induce DNA re-replication in MCF 10a normal breast cells; 350,000 compounds, 2.9% hits; MCF 10A DNA re-replication, Hoechst nuclear intensity, 48 h; Potency, µM (titrated, usually from 46.1 µM), usual class: activators; note: nearly all actives have a fitted effect of over 50% in size
SW480 rerep: A quantitative high throughput screen for small molecules that induce DNA re-replication in SW480 colon adenocarcinoma cells. 340,000 compounds, 1.8% hits. AID 624297, 2012. Potency, µM (series often up to 46.1 µM), actives largely listed as activators. SW480 DNA re-replication, Hoechst DNA content imaging, 48 h; note: nearly all actives have a fitted effect of over 55% in size
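Treated cells incubate 48 hr (37 C, 5% CO2), are stained 40 min with Hoechst, and nuclear fluorescence is enumerated; a rise in nuclei with high DNA signal marks re-replication.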
PINK1 modulator: A Quantitative High throughput Screen to Identify Chemical Modulators of PINK1 Expression; AID 624263, 2012; 410,000 compounds, 0.2% hits; PINK1 immunofluorescence, high-content cytometry, 24 h; Potency, µM (titrated, usually from 76.6 µM), actives largely listed as activators; active = well fitted activation curve with a large enough effect; inconclusive = small, poorly fitted or top-dose-only effect; cell line not stated here; note: nearly all actives have a fitted effect of over 65% in size
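Stable cell line treated 24 h with compounds at 5 concentrations (CCCP controls), then fixed and immunostained for PINK1 plus nuclear and cell stains; PINK1 immunofluorescence quantified by laser-scanning microplate cytometry.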
KB-3-1 tox: qHTS assay for MDR1-selective chemotherapeutics: Primary screen using the parental adenocarcinoma cell KB-3-1; Potency, µM (series often up to 46.1 µM), hits mostly cytotoxic; 400,000 compounds, 1.4% hits; KB-3-1 viability, CellTiter-Glo ATP luminescence, 72 h; note: nearly all actives have a fitted effect of over 60% in size
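Cytotoxicity in the drug-sensitive parental line KB-3-1 was scored as loss of CellTiter-Glo luminescence following 72 h incubation with compound. Values come from curve fitting of normalized concentration-response data.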
ALOX12 inh: Primary qHTS assay for inhibitors of human arachidonate 12S-lipoxygenase (ALOX12): Round 2; Polyunsaturated fatty acid lipoxygenase ALOX12 (Homo sapiens), P18054; purified 12hLO, xylenol orange hydroperoxide absorbance; Potency, µM (highest dose often 108 µM), hits mostly inhibitors; 580,000 compounds, 1.1% hits
Target sequence (P18054 whole entry, looked up): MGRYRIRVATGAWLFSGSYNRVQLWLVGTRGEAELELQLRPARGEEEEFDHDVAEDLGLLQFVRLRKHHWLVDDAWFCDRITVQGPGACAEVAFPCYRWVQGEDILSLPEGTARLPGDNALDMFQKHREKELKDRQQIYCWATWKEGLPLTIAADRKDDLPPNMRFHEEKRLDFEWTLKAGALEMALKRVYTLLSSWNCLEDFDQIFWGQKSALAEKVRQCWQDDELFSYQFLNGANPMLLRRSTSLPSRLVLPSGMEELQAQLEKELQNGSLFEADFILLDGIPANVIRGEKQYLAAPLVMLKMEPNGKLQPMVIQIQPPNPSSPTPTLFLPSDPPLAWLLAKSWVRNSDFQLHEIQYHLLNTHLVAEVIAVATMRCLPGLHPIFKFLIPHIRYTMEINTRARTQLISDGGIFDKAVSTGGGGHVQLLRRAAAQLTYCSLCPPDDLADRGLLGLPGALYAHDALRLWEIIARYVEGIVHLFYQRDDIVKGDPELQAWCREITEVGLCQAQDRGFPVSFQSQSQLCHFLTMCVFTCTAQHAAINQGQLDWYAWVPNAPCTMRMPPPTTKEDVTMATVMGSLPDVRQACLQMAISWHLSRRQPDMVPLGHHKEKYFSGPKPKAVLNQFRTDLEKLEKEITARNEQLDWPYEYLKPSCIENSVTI
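Purified human 12hLO (150 nM final) in 25 mM Hepes, 0.01% Triton X-100, pH 7.0 was preincubated 15 min at room temperature with compound. Then 40 uM arachidonic acid was added, 30 min. Hydroperoxide was read by Fe-XO absorbance ratio 573/405 nm.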
KB-V1 cytotox: qHTS assay for MDR1-selective chemotherapeutics: Primary screen using the drug-selected MDR subline cells KB-V1; KB-V1 MDR cells viability, CellTiter-Glo, 72 h; Potency, µM (top dose mostly 46.1 µM), actives largely listed as cytotoxic; 400,000 compounds, 3.4% hits; note: nearly all actives have a fitted effect of over 60% in size
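Potencies derive from concentration-effect curves fitted to normalized luminescence (CellTiter-Glo) of KB-V1 cells treated for 72 h at 37 degrees C in phenol-red-free DMEM containing 10% FBS.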
Hits are given with their value; 0 = inactive; ? = inconclusive; - = no result shown; ! = a repeat was not active; [ ] = remark or other dose. Most compounds without a hit are left out; they make up all but 5.8% or so of the library. Unless noted, calls come from the whole dose curve; as a rule, active = well fitted curve in the direction sought with a large enough effect; inconclusive = small, poorly fitted or top-dose-only effect, or another doubt; inactive = no such curve, though single readings can be large; an effect the other way counts as inactive or inconclusive.

SMILES	MCF10A rereplic	SW480 rerep	PINK1 modulator	KB-3-1 tox	ALOX12 inh	KB-V1 cytotox
CCNc1nc2c(c(=O)[nH]c(=O)n2C)n1CC(C)C	0	0	0	?	0	0
CC(C)COc1ccc(-c2nnc(-c3ccco3)o2)cc1	0[0.0737 µM]	?	0	0	0	0
CC(C)COc1ccc(C(=O)Nc2nonc2-c2ccc(OC(C)C)cc2)cc1	-	-	-	-	0	-
Cc1cccc(C(=O)NCc2ccc(S(N)(=O)=O)cc2)c1[N+](=O)[O-]	0	0	0	0	0	0
CCn1c(-c2cc3ccccc3cc2O)n[nH]c1=S	0	0	0	?	?	20.6µM
O=C1NC(=S)SC1=Cc1cc(Br)ccc1O	?	0	0	0	25.1µM	0
Cc1oc(-c2cccc(Cl)c2)nc1CN1CCCC(C(=O)NCCCN2CCOCC2)C1 (stereo unspecified)	?	0	0	0	0	13µM
COc1cccc(-c2n[nH]c(=S)n2Cc2ccco2)c1	?	?	0	0	17.8µM	0
COc1ccc(C(=O)N2CCC(C(=O)c3ccc(F)cc3)CC2)cc1	0	0	0	0	0	?
COC(=O)Nc1nc(C)c(C(=O)c2ccccc2)s1	9.2µM	14.6µM	0	?	0	7.31µM
CCN1CCN(c2ccc(S(=O)(=O)N3CCCCC3)cc2NC(=O)C(C)Oc2ccc(F)cc2)CC1 (stereo unspecified)	0	0	0	0	45µM	0
Oc1ccccc1/C=N/NC(=S)NC1CC2C=CC1C2 (stereo unspecified)	10µM	0	0	?	?	0
NN/C(=C\[N+](=O)[O-])Nc1ccc(Cl)cc1	?	0	0	?	35µM	0
COC(=O)[C@@H]1Cc2ncn(Cc3ccc(Cl)cc3)c2CN1CCCc1ccccc1	-	-	-	-	0	-
COc1ccc(CCNc2cc(C)nc3c(-c4ccccc4)c(C)nn23)cc1OC	0	0	0	0	0	8.2µM
Cc1ccccc1Nc1nc(N)nc(-c2oc3ccccc3c2C)n1	0	0	0	0	0	?
CN1CCc2c(sc(NC(=O)CS(=O)(=O)c3ccccc3)c2C(N)=O)C1	0	0	0	0	0	0
Cc1[nH]c2ccccc2c1CCNC(=O)c1ccc2c(c1[N+](=O)[O-])C(=O)c1ccccc1C2=O	?	?	0	0	0	16.4µM
COc1ccc(/C=C/C(=O)c2c(OC)cc(O)cc2OC)cc1	-	-	-	-	0	-
CCCCC[C@H]1CN(CCc2ccccc2)C(=O)[C@@H]1CC(=O)NCc1ccc(OC)cc1	0	0[9.22 µM]	0	?	0	18.4µM!
O=C(NC1CCOCC1)C1CCC(=O)N(Cc2ccc(Cl)cc2)C1 (stereo unspecified)	0	9.2µM	0	?	0	0
COc1ccc(-c2noc(-c3cccs3)n2)cc1OC	0	0	0	?	0	?
Cc1oc(-c2cccs2)nc1CC(=O)NC(C)C12CC3CC(CC(C3)C1)C2 (stereo unspecified)	-	-	-	-	0	-
CCOc1ccc(-c2cc(C(=O)NCCCn3ccnc3)c3cc(Br)ccc3n2)cc1	?	?	0	?	?	?
COC(=O)/C=C/c1ccsc1NC(C)=O	0	9.2µM	0	0	0	0
SMILES	MCF10A rereplic	SW480 rerep	PINK1 modulator	KB-3-1 tox	ALOX12 inh	KB-V1 cytotox
O=C(NCCc1ccccn1)c1cccc(Cl)c1	-	-	-	-	0	-
COC(=O)c1ccc(N2CN=C(c3ccc(C)cc3)NC2=S)cc1	25.9µM	0	0	0	0	0
CCN(CC)c1cc(C)c2cc(NC(=O)c3ccc(Br)o3)ccc2n1	9.2µM	?	0	?	0	?
O=C(Nc1cc(=O)[nH]c2nc(C(F)(F)F)nn12)c1ccc(Cl)cc1Cl	-	-	-	-	25µM	-
O=C(NCC1(N2CCOCC2)CCCCC1)C1CCN(C(=O)c2ccc(Cl)cc2)CC1	-	-	-	-	0	-
Cc1ccccc1NC(=O)c1ccc(CN2CCC(Cc3ccccc3)CC2)cc1	?	?	0	?	0	15µM
O=C(NCc1ccc(OC(F)(F)F)cc1)c1cccc2c1C(=O)c1ccc(N3CCC(Cc4ccccc4)CC3)cc1S2(=O)=O	5.8µM	0	0	0	0	0
COc1ccc(C2CC(=O)N3CN(C4CCCCC4)CSC3=C2C#N)cc1 (stereo unspecified)	-	-	0	0	?	?
